According to PubChem BioAssay (EPA / NIEHS):
The source made the active and inactive calls. How the source made its calls: active means hit-call score of the fitted dose curve at least 0.9, where 1 is the maximum; inactive means score below 0.9.

Experiment: ATG_PBREM_CIS: Attagene CIS-FACTORIAL HepG2 Assay for human Phenobarbital-responsive Enhancer Module (PBREM) (AID 2282955)
Details: HepG2 PBREM cis-reporter, Attagene multiplexed transcription; actives raise or lower the signal
Procedure: ATG_CIS is a cell-based, multiplexed-readout assay that uses HepG2, a human liver cell line, with measurements taken at 24 hours after chemical dosing in a 24-well plate.ATG_PBREM_CIS is one of 52 assay component(s) measured or calculated from the ATG_CIS assay. It is designed to make measurements of mRNA induction, a form of inducible reporter, as detected with fluorescence intensity signals by Reverse transcription polymerase chain reaction (RT-PCR) and Capillary electrophoresis technology.Data from the assay component ATG_PBREM_CIS was analyzed into 1 assay endpoint. This assay endpoint, ATG_PBREM_CIS, was analyzed with bidirectional fitting relative to DMSO as the negative control and baseline of activity. Using a type of inducible reporter, measures of mRNA for gain or loss-of-signal activity can be used to understand the reporter gene at the transcription factor-level as they relate to the gene NR1I3. Furthermore, this assay endpoint can be referred to as a primary readout, because this assay has produced multiple assay endpoints where this one serves a reporter gene function. To generalize the intended target to other relatable targets, this assay endpoint is annotated to the nuclear receptor intended target family, where the subfamily is non-steroidal.
Human liver HepG2 cells are transiently transfected with multiple reporter transcription units (MRTUs) in 6-well plates using FuGene 6 reagent (Roche; 3 ml FuGene/1 mg DNA). The MRTU constructs are regulated by a cis-regulating element (promoter). […] A major difference between the CIS and TRANS system is that in CIS activities of endogenous TFs are measured, whereas the TRANS assay evaluates changes in activities of exogenous, chimeric NR-Gal4 proteins. […] At the end of 24 hour incubation, total RNA was isolated using TriZol reagent (Invitrogen). The isolated RNA is then reverse-transcribed using oligo(dT) primer and Mo-MLV reverse transcriptase (Invitrogen) with DNAse I (Ambion) treatment for 30 min. The one-tenth of the produced cDNA was amplified by PCR using Taq DNA polymerase (Invitrogen) and two reporter sequence-specific primers. The PCR products were fluorescently labeled by primer extension with 6-arboxyfluorescein (6-FAM) 5'-labeled reporter sequence-specific primer (2 min at 95 C, 20 s at 68 C and 10 min at 72 C) and these products were digested with 5U of HpaI (New England Biolabs) for 2h at 37 C. The fragments were purified using Qiaquick PCR columns (Qiagen), analyzed on an ABI 3130xL genetic analyzer (Applied Biosystems) with peak positions identified by using a set of X-rhodamine (ROX)-labeled MapMarker1000 molecular weight standards (BioVentures). The raw capillary electrophoresis data was processed using Attagraph software (Attagene).

SMILES	outcome	AC50
Cc1[nH]c(=O)c(C#N)cc1-c1ccncc1	inactive	
CC(=O)CC(=O)Nc1ccc(C)cc1C	inactive	
C=C1C[C@]23C[C@@]1(O)CC[C@H]2[C@@]12C=C[C@H](O)[C@@](C)(C(=O)O1)[C@H]2[C@@H]3C(=O)O	inactive	
N#Cc1cscn1	inactive	
CC(=O)NCCO	inactive	
CCCCCCCC(=O)OCC(O)CO (stereo not given)	inactive	
COC(=O)c1cccnc1	inactive	
Cc1cc(C)nc(NS(=O)(=O)c2ccc(N)cc2)n1	inactive	
CCCCCCCCCCCCCCN(CCO)CCO	inactive	
CC(=O)O[C@H]1C[C@@H]2CC[C@@]1(C)C2(C)C	inactive	
FC(F)(F)COCC(F)(F)F	inactive	
N[C@@H](Cc1cc(I)c(Oc2cc(I)c(O)c(I)c2)c(I)c1)C(=O)O		11.2 µM (active)
COc1cc(C(C)C)ccc1C	inactive	
COC(=O)Nc1ccc(Cl)c(Cl)c1	inactive	
O=C(c1ccccc1)C(O)c1ccccc1 (stereo not given)	inactive	
CC(C)(N=C=O)c1cccc(C(C)(C)N=C=O)c1	inactive	
CCOc1ccc(NC(=O)CC(C)=O)cc1	inactive	
COc1cccc(OC)c1O	inactive	
OCc1ccc(Cl)cc1Cl	inactive	
CCCCOC(=O)CCCCCCCC(=O)OCCCC	inactive	

SMILES	outcome	AC50
CC(C)CCCCCCCCCCCCCCC(=O)O	inactive	
C=CC(=O)OCCC#N	inactive	
C=CC(=C)CCCC(C)(C)OC(C)=O	inactive	
COc1cc([C@@H]2c3cc4c(cc3[C@@H](O[C@@H]3O[C@@H]5CO[C@@H](C)O[C@H]5[C@H](O)[C@H]3O)[C@H]3COC(=O)[C@H]23)OCO4)cc(OC)c1O	inactive	
C#CC(C)N(C)C(=O)Nc1ccc(Cl)cc1 (stereo not given)	inactive	
CCCCCCCCCC(=O)OC	inactive	
Cc1ccc(S(=O)(=O)Oc2ccc(N=Nc3ccc(-c4ccc(N=Nc5c(O)ccc6cc(S(=O)(=O)O)cc(S(=O)(=O)O)c56)c(C)c4)cc3C)cc2)cc1	inactive	
CCCCCc1ccco1	inactive	
CC(C)OCCO	inactive	
Cc1cc(=O)oc2cc(N(C)C)ccc12		100 µM (active)
C[N+](C)(C)CCCCCC[N+](C)(C)C	inactive	
CCOC(=O)COC(=O)c1cc(Oc2ccc(C(F)(F)F)cc2Cl)ccc1[N+](=O)[O-]	inactive	
O=c1c(O)c(-c2ccc(O)cc2)oc2cc(O)cc(O)c12	inactive	
CCCCN(CCCC)C(=O)N(CCCC)CCCC		58.9 µM (active)
COC(=O)c1ccc([N+](=O)[O-])cc1	inactive	
C[Si]1(C)O[Si](C)(C)O[Si](C)(C)O1	inactive	
NCc1ccco1	inactive	
CCCC(C)=O	inactive	
CC(C)CCOC(=O)c1ccccc1	inactive	
CN(C)c1ccncc1	inactive	
